# Reference: PubChem BioAssay
# Test system: XIP peptide (Xip251-270)
# Assay: small-molecule binders of XIP peptide, primary screen, biochemical, small-molecule microarray, fluorescence 635/667 nm, 0.5 µg/mL protein (AID 1183)
# Conditions: small-molecule microarray binding, fluorescence 635 nm; higher = more signal
row,SMILES,composite z-score
1,CCCNC(=O)OC[C@H]1O[C@H](CCON=C[C@@H](OC)[C@H](C)C=CCC(=O)OC)C=C[C@@H]1Oc1ccc(OC)cc1,0.162
2,O=C1[C@H]2[C@H]3[C@H](O)[C@H](O)CC(=NO[C@@H]4O[C@H](CO)[C@@H](O)[C@H](O)[C@H]4O)[C@@H]3CC[C@H]2C(=O)N1c1ccc(F)cc1F,0.225
3,CCc1cc2c(nc1CC)CCN(CCC(C)=NOC[C@@H](O)COCc1ccco1)C2,0.679
4,c1ccc(C2NCCc3c2[nH]c2ccccc32)cc1 (stereo unspecified),0.4
5,COC(=O)CC=C[C@H](C)[C@@H](OCc1ccccc1Br)C(C)C,-0.039
6,COC(=O)[C@H](C)NC(=O)CCC1CC(OC(=O)NCCc2ccc(F)cc2)CC2(CCCC(COC(=O)NCC(c3ccccc3)c3ccccc3)O2)O1 (stereo partly specified),0.577
7,CCOC(=O)NN=C1C[C@@H](O)[C@@H](O)[C@@H]2[C@@H]3C(=O)N(C[C@@H]4CCCO4)C(=O)[C@@H]3CC[C@@H]12,-0.0422
8,CO[C@@H]1COC(=O)CC=C[C@@H](C)[C@@H]2C=C[C@H](O)[C@@H](COC(=O)[C@H](C)NC(=O)CC=C[C@H]1C)O2,0.437
9,CC(C)[C@@H](OCc1ccccc1)[C@H](C)C=NO[C@H](C)c1cn([C@H](CO)Cc2ccccc2)nn1,0.353
10,CC(C)=CCCC(C)=CCON=C1[C@H]2CCn3c(=O)n(Cc4cc5c(cc4Cl)OCO5)c(=O)n3[C@H]2[C@H](O)[C@@H]2O[C@H]12,0.208
11,O=C1[C@H]2[C@H]3[C@H](O)[C@H](O)CC(=NO[C@@H]4O[C@H](CO)[C@@H](O)[C@H](O)[C@H]4O)[C@H]3CC[C@H]2C(=O)N1C1CCCCC1,0.653
12,O=C1[C@H]2[C@H]3[C@H](O)[C@H](O)CC(=NOC[C@@H](O)COCc4ccco4)[C@H]3CC[C@H]2C(=O)N1c1cccc(Oc2ccccc2)c1,0.638
13,COC(=O)CC=C[C@H](C)[C@H](CO)NS(=O)(=O)c1ccc(C)cc1,0.507
14,CCN1C(=O)[C@H]2[C@H]3[C@H](O)[C@H](O)CC(=NOCc4ccccc4)[C@H]3CC[C@H]2C1=O,0.172
15,CC(=O)C[C@H](O)[C@@H](NC(=O)OC(C)(C)C)C(C)C,-0.161
16,C[C@H]1CC[C@@H](C(=O)O)N[C@@H]1c1ccc(C#CCN(C)C)cc1,0.512
17,CC(C)=NOCc1ccc(-c2cc(-c3ccccc3)no2)cc1,-0.0722
18,COC(=O)CC1OC1[C@H](C)[C@@H](OC)C(C)C (stereo partly specified),-0.739

row,SMILES,composite z-score
1,C#CCCCON=C1C[C@@H](O)[C@@H](O)[C@@H]2[C@@H]3C(=O)N([C@@H](C)c4ccccc4)C(=O)[C@@H]3CC[C@H]12,0.164
2,CC(=O)OC[C@H]1O[C@H](CCON=C[C@@H](C)[C@H](OCc2ccccc2)C(C)C)C=C[C@@H]1OC(C)=O,0.165
3,CCOC(=O)[C@H](CC(C)C)NC(=O)CCC1CC(OC(=O)NCCc2ccc(F)cc2)CC2(CCCC(COC(=O)NCc3ccccc3)O2)O1 (stereo partly specified),0.461
4,CO[C@@H]1COC(=O)CCC[C@@H](C)[C@H](OC)COC(=O)[C@H](Cc2ccccc2)NC(=O)CC=C[C@H]1C,-0.282
5,CC(C)[C@H](NC(=O)OC(C)(C)C)[C@@H](O)CC(=O)OC(C)(C)C,-0.4
6,COc1ccc(COC(=O)NN=C2C[C@@H](O)[C@@H](O)[C@@H]3[C@@H]4C(=O)N(Cc5ccc6c(c5)OCO6)C(=O)[C@@H]4CC[C@@H]23)cc1,-0.239
7,C=CC[C@@H]1C=C[C@H](ON=C2c3cc(OC)ccc3O[C@H](c3cccc(OC)c3)[C@H]2O)[C@@H](CO)O1,-0.479
8,CC(C)(C)N1C(=O)[C@H]2[C@H]3[C@H](O)[C@H](O)CC(=NO[C@@H]4O[C@H](CO)[C@@H](O)[C@H](O)[C@H]4O)[C@@H]3CC[C@H]2C1=O,0.26
9,CC(C)CON=C1C[C@@H](O)[C@@H](O)[C@@H]2[C@@H]3C(=O)N(Cc4ccccc4)C(=O)[C@@H]3CC[C@@H]12,-0.229
10,O=C(NN=C1C[C@@H](O)[C@@H](O)[C@@H]2[C@@H]3C(=O)N(c4cccc(Oc5ccccc5)c4)C(=O)[C@@H]3CC[C@@H]12)OCc1ccccc1,0.381
11,CC(=O)OC[C@H]1O[C@H](CCON=C(C)CCC(=O)OC[C@H]2O[C@H](C#Cc3ccccc3)C=C[C@@H]2Oc2ccc(C)cc2)C=C[C@@H]1OC(C)=O,0.0804
12,CCOC(=O)CCN1C(=O)[C@H]2[C@H]3[C@H](O)[C@H](O)CC(=NNC(=O)OCc4ccc(OC)cc4)[C@@H]3CC[C@H]2C1=O,0.05
13,CCOC(=O)[C@H](Cc1ccccc1)NC(=O)CCC1CC(OC(=O)NCc2ccc3c(c2)OCO3)CC2(CCCC(COC(=O)NCc3ccccc3)O2)O1 (stereo partly specified),0.389
14,CCOC(=O)CCN1C(=O)[C@H]2[C@H]3[C@H](O)[C@H](O)CC(=NOCc4ccccc4)[C@@H]3CC[C@H]2C1=O,0.635
15,C[C@H](c1ccccc1)N1C(=O)[C@H]2[C@@H]3C(=CC[C@H]2C1=O)C(=O)[C@H]1O[C@H]1[C@H]3O,0.008
16,O=C1C[C@@H](O)[C@@H](O)[C@@H]2[C@@H]3C(=O)N(C4CCCCC4)C(=O)[C@@H]3CC[C@H]12,0.349
17,O=C1CCCC2OC12C(O)CCc1ccccc1 (stereo unspecified),-0.213
18,O=C1[C@H]2[C@H]3[C@H](O)[C@H](O)CC(=NOCc4ccccc4)[C@H]3CC[C@H]2C(=O)N1c1ccc(F)cc1F,0.159
